Measurements as given in PubChem BioAssay (NCATS).
Inconclusive results are not listed. Activity calls are given as the source filed them. Calls follow the shape of the dose curve; as a rule, active = well fitted cell-killing curve with a large enough effect; inconclusive = small, poorly fitted or top-dose-only effect, or effect the other way; inactive = flat fitted curve, though single readings scatter.

Key:
Assay in all cases: Primary qHTS to identify gynecologic anti-cancer compounds using libraries of approved drugs and bioactive compounds (AID 1345084); also: nearly all actives have a fitted effect of over 55% in size
C33A = conditions: Gynecologic cancer cell panel viability, ATPlite luminescence, 48 h; series mostly up to 57.5 µM
Summary of the method: (§1)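 Cells, 1,000 per well, were allowed to settle for 16 h at 37 C before compound addition. Five concentrations were tested for 48 h, and viability was read by ATPlite luminescence after 15 min at room temperature.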

CAOV3 = conditions: Gynecologic cancer cell panel viability, ATPlite luminescence, 48 h; series mostly up to 57.5 µM
Summary of the method: as §1

CASKI = conditions: Gynecologic cancer cell panel viability, ATPlite luminescence, 48 h; series mostly up to 57.5 µM
Summary of the method: as §1

Es-2 = conditions: Gynecologic cancer cell panel viability, ATPlite luminescence, 48 h; series mostly up to 57.5 µM
Summary of the method: as §1

HeLa = conditions: Gynecologic cancer cell panel viability, ATPlite luminescence, 48 h; series mostly up to 57.5 µM
Summary of the method: as §1

Hek293T = conditions: Gynecologic cancer cell panel viability, ATPlite luminescence, 48 h, control line for the selectivity index; series mostly up to 57.5 µM
Summary of the method: as §1

JEG-3 = conditions: Gynecologic cancer cell panel viability, ATPlite luminescence, 48 h; series mostly up to 57.5 µM
Summary of the method: as §1

Measured: Potency

O=C(O)C1=CO[C@@H](O[C@@H]2O[C@H](CO)[C@@H](O)[C@H](O)[C@H]2O)[C@@H]2C(CO)=CC[C@H]12
inactive: all assays above

CCOC(=O)c1ccc(OCCC2CCN(c3ccc(C)nn3)CC2)cc1
inactive: all assays above

COc1ccnc(CS(=O)c2nc3cc(OC(F)F)ccc3[nH]2)c1OC (centres undefined)
inactive: all assays above

N#Cc1ccc(COC[C@H]2O[C@@H](n3c(NCc4ccc(Cl)c(Cl)c4)nc4c(N)ncnc43)[C@H](O)[C@@H]2O)cc1
inactive: all assays above

C/C(=C/CO)CCC1C(C)CCC2C(C)(C)CCCC12C (centres undefined)
inactive: all assays above

CC(=O)O[C@@H]1[C@@H](OC(C)=O)[C@H](C)O[C@@H](O[C@H]2[C@@H]3C=CO[C@@H](O[C@@H]4O[C@H](CO)[C@@H](O)[C@H](O)[C@H]4O)[C@@H]3[C@@]3(CO)O[C@@H]23)[C@@H]1OC(=O)/C=C/c1ccccc1
inactive: all assays above

Cc1c(F)ccc(C(=O)Nc2cc([N+](=O)[O-])ccc2N2CCN(C)CC2)c1Cl
inactive: all assays above

O=c1cc(N2CCN(c3cccc(C(F)(F)F)c3)CC2)[nH]c(=O)n1C1CCCCC1
inactive: all assays above

O=S(=O)(NCc1ccccn1)c1ccc(Br)c2ccccc12
inactive: all assays above

O[C@@](Cc1ncc(CC2(C(F)(F)F)CC2)[nH]1)(c1ccc(-n2cccn2)cc1)C(F)(F)F
inactive: all assays above

O=C(Nc1ccccc1)N1CCN(c2nc(-c3ccccc3)ns2)CC1
inactive: all assays above

O=C(O)c1cc(N(Cc2ccc(C3CCCCC3)cc2)C(=O)c2ccc(Oc3ccccc3)cc2)ccc1O
inactive: all assays above

CNCc1cc(-c2ccccc2F)n(S(=O)(=O)c2cccnc2)c1
inactive: all assays above

COc1ccccc1C(=O)Nc1cc2c(cc1N1CCCC1)n(C)c(=O)n2C
inactive: all assays above

CCC(C)CNCC(=O)N1CCC2SC=CC2C1COc1cccc(C)c1 (centres undefined)
inactive: all assays above

Cc1ccc(S(=O)(=O)N2CCC[C@H]2c2ccc(F)cc2)cc1
inactive: all assays above

C=C1C(=O)OC2C1CCC1(C)C(O)CCC(=C)C21 (centres undefined)
inactive: all assays above

O=C(NCCN1CCC(n2c(=O)[nH]c3ccccc32)CC1)c1ccc2ccccc2c1
inactive: all assays above

COCC(c1ccc(C(F)(F)F)cc1)N1CCN(C2(C)CCN(C(=O)c3c(C)ncnc3C)CC2)CC1C (centres undefined)
inactive: all assays above

CNC(=O)c1cc(Oc2ccc(NC(=O)c3cccc(C(F)(F)F)c3)cc2)ccn1
inactive: all assays above

CCc1cccc(CC)c1-n1c(C=C(C)C)c(C(=O)N2CCNCC2)cc(-c2nc(-c3ccc(C(F)(F)F)cc3)cs2)c1=O
inactive: all assays above

Cc1nnc(-c2ccc(-c3ccc(C(=O)Nc4ccc(O)c(N5CCN(C)CC5)c4)cc3)c(C)c2)o1
inactive: all assays above

C/C=C(\C)C(=O)O[C@H]1C[C@](C)(O)[C@H]2CC=C(C)[C@H]2[C@@H]2OC(=O)[C@H](C)[C@H]21
inactive: all assays above

CCOc1nc(NC(=O)Cc2cc(OC)ccc2OC)cc(N)c1C#N
inactive: all assays above

CC(NCCCc1cccc(C(F)(F)F)c1)c1cccc2ccccc12 (centres undefined)
inactive: all assays above

CCC/C=C\C=C/CCc1cc(O)c([C@@H]2O[C@H](CO)[C@@H](O)[C@H](O)[C@H]2O)c(O)c1C(=O)OC
inactive: all assays above

CC(C)(C)Oc1ccc(OCC2Cc3ccccc3CN2C(=O)c2cccc3ccccc23)cc1 (centres undefined)
inactive: all assays above

C/C(=C\CCC(C)C1=CCC2(C)OC3=C(CC12)C(=O)C(O)CC3)CO (centres undefined)
inactive: all assays above

COC(=O)C(Cc1ccc(OCCn2c(=O)sc3cc(C(=O)c4ccccc4)ccc32)cc1)C(=O)OC
inactive: all assays above

COc1ccc(CCCN2CCC(COC(c3ccccc3)c3ccccc3)CC2)cc1
inactive: all assays above

C=C1C(=O)O[C@@H]2[C@H]1CCC(C)=C(CCC(=O)O)[C@@]2(C)O
inactive: all assays above

CC(=O)O[C@H]1C[C@@](O)(C(C)C)[C@@H]2[C@@H](OC(=O)c3ccc(O)cc3)CC(C)=CC[C@@]12C
inactive: all assays above

O=[N+]([O-])c1cn2c(n1)OC[C@@H](OCc1ccc(-c3ccc(OC(F)(F)F)cc3)nc1)C2
inactive: all assays above

Nc1c(S(=O)(=O)c2ccccc2)c2nc3ccccc3nc2n1-c1ccc(F)cc1
inactive: all assays above

CC(C)C(C)C(O)C1CC23CC(=O)C4(O)C(=C2CCC3C1C)C=CC1(O)CC(O)CCC14C (centres undefined)
inactive: all assays above

O=C1c2ccc(Nc3ccc(F)cc3F)cc2CCc2ccc(OCC(O)CO)cc21 (centres undefined)
inactive: all assays above

CN1CCN(c2ccc(Nc3cc(-c4cccc(-n5ccc6cc(C7CC7)cc(F)c6c5=O)c4CO)cn(C)c3=O)nc2)CC1
inactive: all assays above

Fc1ccc(N2CCN(CCC3OCCc4ccccc43)CC2)cc1 (centres undefined)
inactive: all assays above

COc1c2c(c(C)c3c1C(=O)OC3)O[C@@]1(C)C[C@@H](OC(C)=O)[C@]34O[C@](OC)(CC[C@]3(C)[C@H]1C2)OC4(C)C
inactive: all assays above

COc1cc2ncnc(Nc3ccc(F)c(Cl)c3)c2cc1O
inactive: all assays above

COc1ccc(C2=NC(c3ccc(Cl)cc3)C(c3ccc(Cl)cc3)N2C(=O)N2CCNC(=O)C2)c(OC(C)C)c1 (centres undefined)
inactive: all assays above

Cc1nc2cc(C(=O)NCc3ccccn3)nn2c(C)c1Cc1cccc(Cl)c1
inactive: all assays above

C/C(=C/C=C\C=C\Cc1cnco1)[C@@H](O)C(C)(C)C(N)=O
inactive: all assays above

CN1CCN(C(=O)CN[C@@H]2C[C@H]2c2ccc(OCc3ccccc3)cc2)CC1
inactive: all assays above

O=C(NCC1(c2nc(-c3ccccc3)cs2)CCOCC1)c1cccc(-c2noc(C(F)(F)F)n2)c1
inactive: all assays above

O=C(NCC(=O)N1CCCC1)Nc1ccc2cnccc2c1
inactive: all assays above

CC(=O)O[C@@H]1C[C@@]2(C)C(CC[C@]3(C)C2CC=C2C4CC(C)(C)CC[C@]4(C(=O)O)CC[C@]23C)C(C)(C)[C@H]1O (some centres undefined)
inactive: all assays above
